Reference: PubChem BioAssay
Calls of active or inactive are those of the source. Unless noted, no rule for the calls is given here.

Columns and labels:
[1] = system: Wnt5a (protein binding on small-molecule microarray); assay: Wnt5a binders on small-molecule microarray, primary screen, biophysical, 635/667 nm fluorescence (AID 1142); conditions: 635 nm fluorescence, higher = more signal;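 also: fluorescence read at 667 nm with signal to noise per printed feature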
[2] = cell viability in Huh7 cells, primary screen, cytotoxicity control for HCV replication inhibitor project, CellTiter-Glo luminescence, basal, 48 h (AID 1143); conditions: Huh7 HCV replicon, higher = more signal, called active from +8 up or from −8 down;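 also: Huh7 hepatoma cells carrying a hepatitis C replication reporter with no stimulus; test concentration not given here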
[3] = P. aeruginosa biofilm formation inhibitors, primary screen, PAO1 strain, BacTiter-Glo luminescence, LB-PBS (AID 1144); conditions: 12 h, higher = more signal
[4] = CREB reporter modulators without forskolin, primary screen, cell-based, PC12, CRE-LacZ reporter, unstimulated (AID 1145); conditions: no forskolin, luminescence, 4.5 h, higher = more signal, called active from +8 up or from −8 down
[5] = CREB reporter modulators under forskolin, primary screen, cell-based, PC12, CRE-LacZ reporter, forskolin-stimulated (AID 1146); conditions: luminescence, 4.5 h, higher = more signal, called active from +8 up or from −8 down;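 also: PC12 cells with 6xCRE LacZ reporter stimulated by forskolin 10 µM; beta-galactosidase reporter signal reflecting CREB driven transcription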
[6] = molecular target: Streptavidin (Streptomyces avidinii) (UniProt P22629); assay: streptavidin binders on small-molecule microarray, primary screen, artefact control for SMM compound annotation, biophysical, 635/667 nm fluorescence (AID 1147); conditions: streptavidin binding, higher = more signal;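 also: signal reflects streptavidin binding to arrayed compounds as a control protein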
[7] = small-molecule binders of probe aInhba, primary screen, biochemical, small-molecule microarray, 635/667 nm fluorescence (AID 1148); conditions: higher = more signal;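 also: score merges 667nm spot fluorescence with signal-to-noise for antibody binding to printed compounds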
[8] = molecular target: Torsin-1A (Homo sapiens) (UniProt O14656); assay: torsin A binders from cell lysate, primary screen, small-molecule microarray, wild-type, 635/667 nm (AID 1149); conditions: COS7 hTOR1A-WT lysate, 635 nm fluorescence, higher = more signal
[9] = molecular target: Torsin-1A (Homo sapiens) (UniProt O14656); assay: small-molecule binders of mutant TOR1A in lysate, primary screen, cell lysate, small-molecule microarray, COS7 lysate, 635/667 nm fluorescence (AID 1150); conditions: COS7 hTOR1A mutant lysate, 635 nm fluorescence, higher = more signal;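 also: score pools 667 nm emission and signal to noise measuring lysate protein binding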
[10] = system: Sonic hedgehog protein (Shh); assay: small-molecule binders of Shh protein, primary screen, biochemical, small-molecule microarray, 635/667 nm fluorescence (AID 1151); conditions: small-molecule microarray binding, 635 nm fluorescence; higher = more signal;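 also: Shh protein binding to compounds spotted on small-molecule microarray slides; score combines spot fluorescence intensity with signal-to-noise across triplicate slides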
[11] = E. coli DRC41 culture turbidity changes, primary screen, E. coli filamentation inducer project, strain DRC41, OD650, 48 h (AID 1152);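 also: E. coli MC1000 strain DRC41 lacking acrAB efflux pump and sulA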; conditions: E. coli DRC41 (acrAB sulA), higher = more signal, called active from +8 up or from −8 down
[12] = small-molecule binders of probe aLefty1, primary screen, biochemical, small-molecule microarray, 635/667 nm fluorescence (AID 1153); conditions: higher = more signal;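 also: score merges spot fluorescence with signal-to-noise ratio from the scanned slide images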
[13] = PSAC antagonists in infected red cells, primary screen, cell-based, P. falciparum Indochina, OD700, 1 h (AID 1154); conditions: P. falciparum Indochina infected RBC osmotic lysis, higher = more signal, called active from +8 up or from −8 down
[14] = PSAC antagonists in infected red cells, primary screen, cell-based, P. falciparum Indochina, OD700, 2 h (AID 1155);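 also: lysis reports solute entry through the parasite surface anion channel PSAC; channel blockers reduce lysis of infected cells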; conditions: P. falciparum Indochina infected erythrocytes, osmotic lysis OD700; higher = more signal, called active from +8 up or from −8 down
[15] = osmotic lysis modulators in infected erythrocytes, primary screen, PSAC antagonist project, cell-based, P. falciparum Indochina, OD700, 3 h (AID 1156); conditions: higher = more signal, called active from +8 up or from −8 down
[16] = PSAC antagonists in infected red cells, primary screen, cell-based, P. falciparum Indochina, OD700, 18 h (AID 1157); conditions: P. falciparum Indochina infected erythrocytes, osmotic lysis OD700, 18 h; higher = more signal, called active from +8 up or from −8 down
[17] = modulators of S6 phosphorylation in cells, primary screen, cell-based, A549, cytoblot, luminescence, serum-stimulated (AID 1158); conditions: A549 phospho-S6 cytoblot, 5 h, higher = more signal;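 also: serum-stimulated A549 lung adenocarcinoma cells; signal is phosphorylated S6 detected by cytoblot immunostaining with HRP secondary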
[18] = molecular target: NADPH oxidase 2 (Homo sapiens) (UniProt P04839); assay: NOX2-dependent H2O2 signal modulators, primary screen, NOX inhibitor project, cell-based, HEK293-NOX2, PMA-stimulated, Amplex Red fluorescence (AID 1159); conditions: 45 min, higher = more signal, called active from +8 up or from −8 down; also: test concentration not given here
[19] = molecular target: NADPH oxidase 4 (Homo sapiens) (UniProt Q9NPH5); assay: NOX4-dependent H2O2 signal modulators, primary screen, NOX inhibitor project, cell-based, HEK293-NOX4, tetracycline-induced, Amplex Red fluorescence (AID 1160); conditions: 45 min, higher = more signal, called active from +8 up or from −8 down
[20] = molecular target: NADPH oxidase 5 (Homo sapiens) (UniProt Q96PH1); assay: NOX5-dependent H2O2 signal modulators, primary screen, NOX inhibitor project, cell-based, HEK293-NOX5, Amplex Red fluorescence (AID 1161); conditions: HEK293-NOX5, ionomycin, 45 min, higher = more signal
NADPH oxidase 5 (Homo sapiens), sequence (Q96PH1 whole entry, looked up): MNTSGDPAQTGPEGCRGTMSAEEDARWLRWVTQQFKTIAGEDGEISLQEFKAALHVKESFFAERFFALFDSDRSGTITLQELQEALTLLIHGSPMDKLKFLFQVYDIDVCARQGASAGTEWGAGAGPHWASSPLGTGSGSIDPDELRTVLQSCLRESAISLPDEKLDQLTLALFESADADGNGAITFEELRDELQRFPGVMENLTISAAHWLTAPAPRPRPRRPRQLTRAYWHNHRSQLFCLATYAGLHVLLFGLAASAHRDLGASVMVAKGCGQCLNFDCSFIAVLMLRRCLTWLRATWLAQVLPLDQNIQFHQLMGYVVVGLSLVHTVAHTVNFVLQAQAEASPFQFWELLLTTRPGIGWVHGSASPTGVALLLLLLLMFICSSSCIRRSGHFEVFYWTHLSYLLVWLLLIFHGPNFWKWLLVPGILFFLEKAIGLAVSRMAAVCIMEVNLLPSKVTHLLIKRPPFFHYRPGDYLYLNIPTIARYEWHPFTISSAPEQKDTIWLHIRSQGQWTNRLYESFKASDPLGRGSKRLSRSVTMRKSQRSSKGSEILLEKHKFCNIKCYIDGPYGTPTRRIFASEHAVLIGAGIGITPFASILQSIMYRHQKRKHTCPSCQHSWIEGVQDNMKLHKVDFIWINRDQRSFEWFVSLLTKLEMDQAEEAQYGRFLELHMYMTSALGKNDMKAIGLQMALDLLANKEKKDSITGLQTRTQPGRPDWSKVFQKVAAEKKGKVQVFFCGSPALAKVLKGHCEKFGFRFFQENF

NADPH oxidase 4 (Homo sapiens), sequence (Q9NPH5 whole entry, looked up): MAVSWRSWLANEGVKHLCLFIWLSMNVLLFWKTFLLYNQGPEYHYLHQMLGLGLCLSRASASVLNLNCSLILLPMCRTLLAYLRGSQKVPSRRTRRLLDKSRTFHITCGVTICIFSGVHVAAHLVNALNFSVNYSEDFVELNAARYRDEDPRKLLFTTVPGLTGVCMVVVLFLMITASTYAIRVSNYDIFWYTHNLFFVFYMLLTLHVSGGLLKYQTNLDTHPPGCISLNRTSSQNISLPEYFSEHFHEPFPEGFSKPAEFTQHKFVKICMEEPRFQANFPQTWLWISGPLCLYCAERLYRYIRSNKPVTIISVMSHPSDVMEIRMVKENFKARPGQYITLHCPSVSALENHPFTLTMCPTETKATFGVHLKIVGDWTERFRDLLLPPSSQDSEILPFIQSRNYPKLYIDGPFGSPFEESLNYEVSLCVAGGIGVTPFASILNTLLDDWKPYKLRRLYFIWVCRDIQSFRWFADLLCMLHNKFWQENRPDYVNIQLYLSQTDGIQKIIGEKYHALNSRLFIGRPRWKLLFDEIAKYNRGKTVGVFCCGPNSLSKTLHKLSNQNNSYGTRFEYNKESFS
NADPH oxidase 2 (Homo sapiens), sequence (P04839 whole entry, looked up): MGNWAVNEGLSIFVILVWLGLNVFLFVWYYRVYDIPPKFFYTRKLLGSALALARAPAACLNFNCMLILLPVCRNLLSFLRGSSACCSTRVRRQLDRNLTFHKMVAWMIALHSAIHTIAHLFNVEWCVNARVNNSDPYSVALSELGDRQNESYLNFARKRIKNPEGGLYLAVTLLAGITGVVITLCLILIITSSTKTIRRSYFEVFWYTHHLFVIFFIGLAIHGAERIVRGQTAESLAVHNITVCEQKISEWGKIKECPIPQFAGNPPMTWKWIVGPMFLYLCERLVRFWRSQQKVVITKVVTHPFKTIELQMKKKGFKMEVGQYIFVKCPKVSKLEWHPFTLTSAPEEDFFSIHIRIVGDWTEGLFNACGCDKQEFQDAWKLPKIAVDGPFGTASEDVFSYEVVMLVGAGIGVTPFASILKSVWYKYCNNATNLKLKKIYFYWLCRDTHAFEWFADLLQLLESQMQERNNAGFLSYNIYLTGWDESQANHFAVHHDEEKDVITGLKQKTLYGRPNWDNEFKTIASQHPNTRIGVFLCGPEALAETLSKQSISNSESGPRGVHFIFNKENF
Streptavidin (Streptomyces avidinii), sequence (P22629 whole entry, looked up): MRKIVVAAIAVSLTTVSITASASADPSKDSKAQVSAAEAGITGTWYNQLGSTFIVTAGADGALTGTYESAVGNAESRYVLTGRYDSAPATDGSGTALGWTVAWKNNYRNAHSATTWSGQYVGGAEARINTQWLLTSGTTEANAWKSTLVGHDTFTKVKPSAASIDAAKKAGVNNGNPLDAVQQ
Torsin-1A (Homo sapiens), sequence (O14656 whole entry, looked up): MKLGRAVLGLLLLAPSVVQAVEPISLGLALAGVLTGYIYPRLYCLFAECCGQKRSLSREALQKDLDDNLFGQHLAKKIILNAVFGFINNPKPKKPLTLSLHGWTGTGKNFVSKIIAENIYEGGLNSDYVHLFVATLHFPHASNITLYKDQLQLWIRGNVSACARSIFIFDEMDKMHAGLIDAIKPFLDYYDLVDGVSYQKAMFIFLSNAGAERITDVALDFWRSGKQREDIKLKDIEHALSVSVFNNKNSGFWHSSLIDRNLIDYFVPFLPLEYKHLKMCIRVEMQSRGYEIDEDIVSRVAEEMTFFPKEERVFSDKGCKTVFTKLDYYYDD

Structure (SMILES) | composite z-score [1] | z-score [2] | z-score [3] | z-score [4] | z-score [5] | composite z-score [6] | composite z-score [7] | composite z-score [8] | composite z-score [9] | composite z-score [10] | z-score [11] | composite z-score [12] | z-score [13] | z-score [14] | z-score [15] | z-score [16] | z-score [17] | z-score [18] | z-score [19] | z-score [20]
C=CCOC(=O)[C@H]1[C@@H]2C(=O)O[C@@H](c3ccccc3)[C@@H](c3ccccc3)N2[C@@H](c2ccc(OCCOC(=O)[C@H]3C[C@H]4C(=O)N[C@@H](CCCC[N+](C)(C)C)C(=O)N4[C@H]3c3ccc(O)cc3)cc2)[C@]12C(=O)Nc1ccc(I)cc12 | 0.232 | -0.326 (inactive) | -0.615 (inactive) | 0.415 (inactive) | -0.226 (inactive) | 0.134 | 0.0759 | 1.39 | -0.243 | 2.22 | -0.535 (inactive) | 0.275 | 3.9 (inactive) | 1.69 (inactive) | -3.16 (inactive) | 0.278 (inactive) | -0.519 | 0.595 (inactive) | 0.72 (inactive) | 0.895
CCCC#C[Si](O[C@H](CC)c1cn(Cc2cccc(Cl)c2)nn1)(C(C)C)C(C)C | 0.227 | -1 (inactive) | -0.618 (inactive) | -0.505 (inactive) | -0.558 (inactive) | 0.379 | 0.192 | 0.882 | 0.244 | 0.773 | 1.68 (inactive) | 0.171 | 0.131 (inactive) | 0.659 (inactive) | -0.871 (inactive) | 0.283 (inactive) | -0.131 | 0.041 (inactive) | 0.076 (inactive) | 0.842
O=C1C[C@@](C(=O)NCCN2CCOCC2)(c2ccc([N+](=O)[O-])cc2)[C@@H](c2ccc(CO)cc2I)N1CC12CC3CC(CC(C3)C1)C2 | 0.92 | -5.9 (inactive) | 1.22 (inactive) | -0.269 (inactive) | -0.435 (inactive) | 0.489 | 0.134 | 0.97 | 0.578 | 2.14 | -0.942 (inactive) | 0.344 | 18.9 (active) | 10.2 (active) | 0.797 (inactive) | 1.28 (inactive) | 0.238 | -8.18 (active) | -1.75 (inactive) | 1.58
COCCOC(=O)N1C(=O)[C@@]2(c3cc(C#CCC(C(=O)OC)C(=O)OC)ccc31)[C@H](C(=O)Nc1nc3ccccc3s1)[C@H]1C(=O)O[C@H](c3ccccc3)[C@H](c3ccccc3)N1[C@@H]2c1ccccc1OCCO | 0.346 | -3.81 (inactive) | -1.12 (inactive) | -0.141 (inactive) | 0.401 (inactive) | 0.487 | 0.0711 | 0.776 | 0.456 | 1.13 | 0.275 (inactive) | 0.212 | 11.2 (active) | 2.85 (inactive) | 0.599 (inactive) | 2.31 (inactive) | 0.0413 | 0.652 (inactive) | 0.671 (inactive) | 0.234
O[C@@H](Cc1ccccc1)[C@H]1C2C=CCCC=C2CN1Cc1cccc(Cl)c1 (stereo not given in full) | 0.35 | -1.1 (inactive) | -0.829 (inactive) | 3.56 (inactive) | 2.78 (inactive) | 0.513 | 0.0173 | 0.739 | -0.453 | 1.2 | 1.31 (inactive) | 0.0701 | 2.58 (inactive) | 0.499 (inactive) | 1.33 (inactive) | 0.108 (inactive) | 0.399 | -0.318 (inactive) | -1.27 (inactive) | -0.609
C[C@@]1([C@@H](NC(=O)c2ccc(-c3ccccc3)cc2)c2ccc(Cl)cc2)C[C@H]1C1CCCCC1 | 0.271 | -1.18 (inactive) | -0.123 (inactive) | 0.972 (inactive) | 0.829 (inactive) | 1.35 | 0.289 | 0.564 | 0.0484 | -0.106 | -1.28 (inactive) | 0.284 | 15.8 (active) | 3.36 (inactive) | -0.0758 (inactive) | 1.11 (inactive) | -0.216 | -0.75 (inactive) | 0.205 (inactive) | 0.644
NCCCCCCNC(=O)[C@@H]1C[C@@H]2C(=O)NCC(=O)N2[C@@H]1c1ccc(O)cc1 | 0.387 | -0.402 (inactive) | -2.2 (inactive) | -1.07 (inactive) | 0.0413 (inactive) | 0.718 | -0.104 | 1.3 | 0.665 | 2.18 | 0.812 (inactive) | -0.0126 | 0.846 (inactive) | 1.04 (inactive) | 4.22 (inactive) | 0.497 (inactive) | 0.257 | -0.302 (inactive) | 0.4 (inactive) | 0.182
COC(=O)[C@@]1(Cc2ccc(OC)cc2)[C@H]2c3cc(C(=O)N(C)C)n(CCc4ccccn4)c3C[C@H]2CN1C(=O)c1ccccc1 | 1.19 | -2.18 (inactive) | 0.165 (inactive) | 1.92 (inactive) | 0.577 (inactive) | 1.86 | 1.17 | -0.128 | 1.04 | -0.127 | -1.83 (inactive) | 1.64 | 3.81 (inactive) | 1.77 (inactive) | 1.01 (inactive) | 1.58 (inactive) | -0.334 | 0.63 (inactive) | -0.925 (inactive) | -1.04
CC1CC/C=C\[C@H]2OC34C=CCN(C(C)(C)C)C(=O)[C@H]3N(CCO)C(=O)[C@@H]4C2C(=O)O1 (stereo not given in full) | -0.276 | -0.973 (inactive) | -0.0996 (inactive) | -0.753 (inactive) | -0.237 (inactive) | -1.59 | -0.171 | -2.34 | -2.49 | -0.0338 | 0.583 (inactive) | -0.0611 | 2.16 (inactive) | 0.518 (inactive) | -0.474 (inactive) | 0.31 (inactive) | 0.615 | 1.36 (inactive) | 0.126 (inactive) | 2.57
CC(C)N1C(=O)[C@@]2(Cc3ccccc31)c1ccccc1C(=O)N(Cc1ccccc1Cl)[C@H]2c1ccc(CO)cc1 | -0.515 | -2.27 (inactive) | -1.68 (inactive) | 0.389 (inactive) | -0.389 (inactive) | -0.136 | -0.29 | -1.47 | -0.848 | -1.25 | 0.581 (inactive) | -0.17 | -0.0086 (inactive) | -0.513 (inactive) | 1.23 (inactive) | -1.78 (inactive) | 1.17 | 0.16 (inactive) | 0.946 (inactive) | 1.04
